Assay results from PubChem BioAssay.
Calls of active or inactive are those of the source.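 Rule for the calls, unless noted: active = NADPH fluorescence slope more negative than the mean of all samples by about 3 SD, 99.7% confidence; inactive = the rest.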

What was measured:
[1] = inhibitors of TNFa-induced NFkB p65 translocation, primary screen, imaging, HUVEC, MLSMR starter and 10KST1 sets (AID 438;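 active = inhibition above 20% together with a positive visual image hit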;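 note: compound added about 3h40 before a 20 min TNFalpha stimulation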;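 for inhibition: signal is the nuclear over cytoplasmic p65 intensity ratio per well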); conditions: HUVEC TNFa-induced p65 nuclear translocation; cell count: measured here: nuclei count (cytotoxicity indicator), at 2.08 µM; inhibition: at 2 µM, stronger effect = higher value, 0% TNFa-plus-vehicle, 100% no-TNFa wells
[2] = endothelial E-selectin expression blockers – imaging, HUVEC, immunofluorescence, MLSMR starter and 10KST1 sets, primary screen (AID 487;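 active = visually confirmed hit in the image check and inhibition above 20%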;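 for inhibition: signal is fraction of cell area covered by stained E-selectin grains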;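 for nuclei count: 100% = median nuclei count of all wells on the same plate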); conditions: HUVEC TNFalpha-induced E-selectin immunofluorescence imaging, at 2 µM; inhibition: stronger effect = higher value; nuclei count: measured here: cell number, toxicity
[3] = Primary imaging screen for DUSP6 inhibitors that restore phospho-Erk in transfected HeLa cells, chemical complementation (AID 609;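 active = compounds giving at least 50% inhibition in the cell-based MKP-3 phosphatase rescue imaging test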;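 for inhibition: phospho-Erk level distribution per well compared with pooled transfected vehicle control wells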); conditions: HeLa MKP-3 transfected, phospho-Erk imaging KS statistic, at 10 µM, cells stimulated with TPA for 15 min
[4] = biological target: Dual specificity protein phosphatase 6 (Homo sapiens) (UniProt Q16828); experiment: as above; conditions: HeLa MKP-3 transfected, phospho-Erk imaging KS statistic; at 10 µM; stronger effect = higher value; cells stimulated with TPA for 15 min
[5] = biological target: Voltage-gated potassium channel subunit beta-2 (Rattus norvegicus) (UniProt P62483); experiment: inhibitors of rat Kvbeta2 reductase activity – biochemical, NADPH fluorescence, primary screen (AID 622;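 active = fluorescence slope higher than the sample average by over 3 SD, cut at about -0.22 in these data, passing the limit was not always enough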;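 note: slope of raw intensity against log time taken from 70 to 1610 s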); conditions: recombinant KvBeta, 4-cyanobenzaldehyde reduction, at 10 µM, stronger effect = higher value
[6] = biological target: Voltage-gated potassium channel subunit beta-2 (Rattus norvegicus) (UniProt P62483); experiment: enhancers of rat Kvbeta2 NADPH turnover – biochemical, NADPH fluorescence, primary screen (AID 623); conditions: Recombinant KvBeta, NADPH fluorescence decrease slope, 10 min; at 10 µM; stronger effect = lower value;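 note: fluorescence intensity change per second fitted from 20 to 320 s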
[7] = biological target: Muscarinic acetylcholine receptor M4 (Homo sapiens) (UniProt P08173); experiment: M4-linked GIRK flux change, two-sided – cell-based, HEK293 M4/GIRK, thallium flux, BTC-AM, M4 allosteric agonist project, primary screen (AID 625;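 active = fluorescence slope after compound addition differing from the mean of all tested samples at 99.7% confidence, mostly higher but some lower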;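 note: thallium influx through GIRK channels coupled to M4 in HEK293 cells with BTC-AM dye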); conditions: at 10 µM, actives lie on both sides
[8] = inhibitors of larval lipid processing in zebrafish, primary screen, whole organism, PED6 fluorescence, gall bladder and intestine (AID 686;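 active = a full or partial loss of lipid-probe fluorescence in the fish gall bladder, intestine or both, judged by eye; inactive = no fluorescence loss, or compound toxic to the fish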;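 note: larvae 5 to 7 days old with five fish per well; signal comes from phospholipase A2 cleavage of quenched PED6 carried via bile; overnight exposure to compound and PED6 before scoring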); conditions: Zebrafish larvae PED6 lipid processing, fluorescence scoring; screened at 20 µM (by protocol)
[9] = loss of swimming-algae plug formation – whole organism, Chlamydomonas reinhardtii, WT vs cilia-less mutant, absorbance, 96-well, primary screen (AID 463189;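 active = inhibition at or above 50% relative to wild type and mutant plate controls; inactive = inhibition below 50%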;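 note: 0% = wild type cc124 cells in DMSO and 100% = ciliumless bld1 mutant cells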); conditions: Chlamydomonas reinhardtii gravitaxis, OD600 absorbance, 2 days; at 10 µM; stronger effect = higher value
[10] = reduction of polyQ htt aggregates in cells – imaging, exon1htt(103Q)mCFP cells, high-content imaging, primary screen (AID 483;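 active = visual image review flags a hit and inhibition of aggregation exceeds 20%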;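 note: compound exposure lasted 3 days before fixation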;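 for nuclei count: percent of the per-plate median nuclei count of sample wells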); conditions: exon1htt(103Q)mCFP cell line, aggregate imaging, at 2 µM; inhibition of aggregation: stronger effect = higher value; nuclei count: measured here: cell count, toxicity
[11] = biological target: Alpha-2C adrenergic receptor (Homo sapiens) (UniProt P18825); experiment: compounds altering alpha2C-coupled GIRK flux – cell-based, HEK293 alpha2C/GIRK1/2, thallium flux, primary screen (AID 624;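 active = fluorescence slope after compound addition differing from the mean of all screened samples at 99.7% confidence, in either direction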;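 note: slope of fluorescence ratio to pre-addition baseline per second over 15 to 24 s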); conditions: thallium flux BTC fluorescence, at 10 µM, actives lie on both sides
[12] = blockers of RIG-like receptor reporter activation – cell-based, Sendai virus stimulus, luciferase, 10K MLSCN set, TLR/RLR signaling modifier project, primary screen (AID 602276;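 active = inhibition at or above 50% at 10 µM; inactive = inhibition below 50%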;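 note: firefly luciferase from ISG56 promoter only with Renilla not read in this screen; 0% = Sendai virus plus DMSO and 100% = medium plus DMSO without virus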); conditions: HEK293 RL24 IRF3 luciferase reporter, at 10 µM, stronger effect = higher value
[13] = TLR3 IRF3 reporter activation blockers – cell-based, poly I:C stimulus, luciferase, 10K MLSCN set, primary screen (AID 602277;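 active = inhibition of the reporter signal at or above 50%; inactive = inhibition below 50%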); conditions: HEK293-TLR3 RL24 IRF3 luciferase reporter, at 10 µM, stronger effect = higher value
[14] = measured here: cell density z-score
[15] = measured here: nuclear c-Myc green intensity z-score
[16] = measured here: nuclear pErk red intensity z-score, stronger effect = higher value

Chain of Voltage-gated potassium channel subunit beta-2 (Rattus norvegicus) (P62483 whole entry, looked up): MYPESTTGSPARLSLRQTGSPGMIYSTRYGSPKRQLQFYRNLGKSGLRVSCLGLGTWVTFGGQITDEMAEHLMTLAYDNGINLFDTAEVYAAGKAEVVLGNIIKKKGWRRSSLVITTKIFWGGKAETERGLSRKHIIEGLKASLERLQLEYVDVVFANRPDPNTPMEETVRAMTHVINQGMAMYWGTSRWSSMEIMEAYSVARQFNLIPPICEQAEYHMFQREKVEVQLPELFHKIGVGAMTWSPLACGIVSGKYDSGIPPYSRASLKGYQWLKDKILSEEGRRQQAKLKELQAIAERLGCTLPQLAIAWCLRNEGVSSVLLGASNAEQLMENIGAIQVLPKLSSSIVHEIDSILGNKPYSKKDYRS
Chain of Dual specificity protein phosphatase 6 (Homo sapiens) (Q16828 whole entry, looked up): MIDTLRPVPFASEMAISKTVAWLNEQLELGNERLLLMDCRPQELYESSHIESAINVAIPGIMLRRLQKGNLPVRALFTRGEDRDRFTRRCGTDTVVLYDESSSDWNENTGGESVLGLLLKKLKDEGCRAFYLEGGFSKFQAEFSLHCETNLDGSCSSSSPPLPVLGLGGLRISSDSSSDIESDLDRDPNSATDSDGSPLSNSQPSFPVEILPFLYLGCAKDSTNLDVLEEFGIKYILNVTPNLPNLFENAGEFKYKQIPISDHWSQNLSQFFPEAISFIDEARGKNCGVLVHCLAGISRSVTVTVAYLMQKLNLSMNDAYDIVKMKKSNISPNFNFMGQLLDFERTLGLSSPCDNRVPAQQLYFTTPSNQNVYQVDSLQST
Chain of Muscarinic acetylcholine receptor M4 (Homo sapiens) (P08173 whole entry, looked up): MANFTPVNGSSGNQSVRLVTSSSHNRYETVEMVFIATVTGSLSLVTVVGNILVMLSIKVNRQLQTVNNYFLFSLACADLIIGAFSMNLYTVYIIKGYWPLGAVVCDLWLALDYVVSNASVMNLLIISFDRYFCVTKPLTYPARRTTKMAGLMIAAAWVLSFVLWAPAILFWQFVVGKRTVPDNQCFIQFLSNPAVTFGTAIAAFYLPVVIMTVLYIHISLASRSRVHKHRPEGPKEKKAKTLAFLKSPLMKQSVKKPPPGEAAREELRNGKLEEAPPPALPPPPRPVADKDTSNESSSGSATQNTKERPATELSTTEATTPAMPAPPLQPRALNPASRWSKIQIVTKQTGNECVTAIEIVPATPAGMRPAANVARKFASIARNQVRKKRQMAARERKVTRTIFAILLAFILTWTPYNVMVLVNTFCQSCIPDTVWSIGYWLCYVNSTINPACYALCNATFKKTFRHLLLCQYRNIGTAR
Chain of Alpha-2C adrenergic receptor (Homo sapiens) (P18825 whole entry, looked up): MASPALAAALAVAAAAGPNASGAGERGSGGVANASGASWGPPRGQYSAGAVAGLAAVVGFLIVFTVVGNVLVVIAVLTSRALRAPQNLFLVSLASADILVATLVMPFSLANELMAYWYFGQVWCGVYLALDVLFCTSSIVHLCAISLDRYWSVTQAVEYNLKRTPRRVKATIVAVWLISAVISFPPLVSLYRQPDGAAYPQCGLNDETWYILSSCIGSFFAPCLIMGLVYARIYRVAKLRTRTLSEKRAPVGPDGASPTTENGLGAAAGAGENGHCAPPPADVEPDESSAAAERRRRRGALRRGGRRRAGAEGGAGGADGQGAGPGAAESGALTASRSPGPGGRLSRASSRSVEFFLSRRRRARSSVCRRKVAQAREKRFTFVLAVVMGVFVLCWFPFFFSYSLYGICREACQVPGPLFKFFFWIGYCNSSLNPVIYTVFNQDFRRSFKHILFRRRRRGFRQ

Compound	cell count [1]	inhibition [1]	inhibition [2]	nuclei count [2] [%]	z-score [3, 14]	z-score [3, 15]	z-score [3, 16]	inhibition [4]	fluorescence slope [5]	NADPH fluorescence slope [6]	fluorescence slope [7]	outcome [8]	inhibition [9]	inhibition of aggregation [10]	nuclei count [10] [%]	slope [11]	inhibition [12]	inhibition [13]
COC(=O)c1[nH]c2cc(OC)ccc2c1NC(=O)CN1CCN(c2cccc(C)c2)C(C)C1 (centres undefined)	670	1% (inactive)	-108% (inactive)	166	-0.376	-0.924	-0.753	-1.12% (inactive)	-0.429 (inactive)	-3.4e-05 (inactive)	0.0042 (inactive)	inactive	4.21% (inactive)	–	–	–	–	–
CCOC(=O)c1ccc(COC(=O)c2cc3ccccc3oc2=O)o1	607	-1.2% (inactive)	-39.1% (inactive)	96.9	–	–	–	–	-0.48 (inactive)	1.6e-06 (inactive)	–	–	–	1.7% (inactive)	101	0.00426 (inactive)	-6.72% (inactive)	-32.7% (inactive)
CCOC(=O)CN1CC23C=CC(O2)C(C(=O)Nc2ccc(OCC)cc2)C3C1=O (centres undefined)	615	0.7% (inactive)	-5.7% (inactive)	106	–	–	–	–	-0.517 (inactive)	-1.3e-05 (inactive)	–	–	–	-10.5% (inactive)	112	0.00673 (inactive)	7.04% (inactive)	15.5% (inactive)
CCc1c(C(=O)NCCc2ccc(OC)c(OC)c2)[nH]c(C)c1C(C)=O	274	2.4% (inactive)	5.2% (inactive)	93.4	–	–	–	–	-0.34 (inactive)	-1.2e-05 (inactive)	–	–	–	-21.3% (inactive)	107	0.00669 (inactive)	17.6% (inactive)	16.1% (inactive)
Cc1cc(C)cc(C(=O)N2CCC(C(N)=O)CC2)c1	706	-3.5% (inactive)	-54.3% (inactive)	122	–	–	–	–	-0.297 (inactive)	-4.1e-05 (inactive)	–	–	–	-33.2% (inactive)	109	0.00604 (inactive)	13.6% (inactive)	20.8% (inactive)
CCOC(=O)N1CCN(C(=O)CSc2nnc(-c3cccc(Cl)c3)o2)CC1	543	11.7% (inactive)	-3.2% (inactive)	96	–	–	–	–	-0.494 (inactive)	-0.000158 (inactive)	–	–	–	-117% (inactive)	10.5	0.00621 (inactive)	0.178% (inactive)	18.7% (inactive)
Cc1cccn2c(=O)c(/C=C(\C#N)S(=O)(=O)c3ccccc3)c(N3CCN(C)CC3)nc12	468	-9.2% (inactive)	–	183	-0.688	-1.21	-0.646	7.7% (inactive)	-0.457 (inactive)	-6e-05 (inactive)	0.00316 (inactive)	inactive	1.87% (inactive)	–	–	–	–	–
COC(=O)CCn1nnc(-c2cccs2)n1	547	-6.8% (inactive)	-34.8% (inactive)	96	–	–	–	–	-0.598 (inactive)	-5.1e-05 (inactive)	–	–	–	7.6% (inactive)	110	0.00439 (inactive)	-2.1% (inactive)	-22% (inactive)
CCc1ccc(N2CC(C(=O)OCC(=O)NC3CCS(=O)(=O)C3)CC2=O)cc1 (centres undefined)	260	21% (inactive)	6.8% (inactive)	91.9	–	–	–	–	-0.468 (inactive)	7e-05 (inactive)	–	–	–	12% (inactive)	85.2	0.00704 (inactive)	0.238% (inactive)	7.99% (inactive)
O=C(CSc1nc2ccccc2s1)Nn1cnnc1	461	-6.2% (inactive)	–	166	-0.815	-1.79	0.477	6.04% (inactive)	-0.439 (inactive)	-7.8e-05 (inactive)	0.00557 (inactive)	inactive	17.1% (inactive)	–	–	–	–	–
CS(=O)(=O)N1CCCC(C(=O)NCc2ccccc2Cl)C1 (centres undefined)	636	-10.2% (inactive)	-124% (inactive)	97.8	–	–	–	–	-0.59 (inactive)	-1.1e-05 (inactive)	–	–	–	20.1% (inactive)	77.4	0.00562 (inactive)	3.11% (inactive)	8.19% (inactive)
CCOC(=O)N1CCN(c2c(N3CCN(c4ccccc4OC)CC3)c(=O)c2=O)CC1	651	-2.3% (inactive)	-66.1% (inactive)	129	–	–	–	–	-0.532 (inactive)	-2.1e-05 (inactive)	–	–	–	18.3% (inactive)	109	0.0077 (inactive)	3.99% (inactive)	15% (inactive)
Cc1cc(C)n(-c2ccc3cccc(NS(C)(=O)=O)c3n2)n1	221	13.2% (inactive)	26.7% (inactive)	107	–	–	–	–	-0.392 (inactive)	-3.1e-05 (inactive)	–	–	–	-10.7% (inactive)	76.6	0.00539 (inactive)	11% (inactive)	12.8% (inactive)
O=C(CSc1nnc(-c2ccncc2)o1)Oc1ccccc1	662	-2.6% (inactive)	-84.7% (inactive)	109	–	–	–	–	-0.39 (inactive)	-5.2e-05 (inactive)	–	–	–	-12.9% (inactive)	109	0.00449 (inactive)	16.3% (inactive)	13.7% (inactive)
COc1ccc(N2CCN(C(=O)c3c(-c4ccccc4)noc3C)CC2)cc1	650	1.1% (inactive)	-7.4% (inactive)	96	–	–	–	–	-0.578 (inactive)	-3.3e-05 (inactive)	–	–	–	-16% (inactive)	90.4	0.00611 (inactive)	-19.4% (inactive)	-16.5% (inactive)
